Source: ChEMBL document CHEMBL4513216, “Probing the Open Global Health Chemical Diversity Library for Multistage-Active Starting Points for Next-Generation Antimalarials” (ACS Infect Dis, 2020)
Out of some 69,000 compounds screened, about 8,600 (12%) showed an effect of 50% or more. The list comes from a sample in which strong results are over-represented; it also holds similar structures and randomly drawn compounds.

Test system: Plasmodium berghei
Test: Screen against P. berghei liver stage (PbLuc), transformed with Luciferase, at 10uM
Format: functional, HepG2
Details: tested at 10 uM

Question: For Cc1noc(C)c1CNCc1nn(-c2ccccc2)c2c1CCC2, which INHIBITION is on record?
Answer: -0.159%

Question: For CNc1cc(C)nc(C2COCCN2Cc2csc(C)n2)n1 (centres undefined), which INHIBITION is on record?
Answer: 53.6%

Question: COCC1CC2(CCN(Cc3ccccn3)CC2)CN1c1ncccn1 (centres undefined) was tested. Which INHIBITION did it give?
Answer: 8.67%

Question: How did the INHIBITION turn out when COc1cc(C(=O)N2C[C@@H]3CC[C@H]2CN(Cc2cscn2)C3)ccn1 was run?
Answer: -16.3%

Question: Cc1csc(CNC(=O)NC2CCCc3c2cnn3CCO)n1 (centres undefined) was tested. Which INHIBITION did it give?
Answer: 14%

Question: How did the INHIBITION turn out when COC(=O)c1cccn1C1CCN(Cc2nc3ccccc3o2)CC1 was run?
Answer: 15.6%

Question: c1ncc2c(n1)CN(Cc1nc(-c3ccsc3)no1)CC2 was tested. Which INHIBITION did it give?
Answer: -16%

Question: O=c1[nH]c2ccccc2cc1CNCCCN1CCOCC1 was tested. Which INHIBITION did it give?
Answer: 36.4%

Question: CN(C(=O)Cc1c[nH]c2ccccc12)C1CCN(c2ccccn2)CC1 was tested. Which INHIBITION did it give?
Answer: 53.8%

Question: With COc1ccc(-c2cc(C(=O)NCCCn3ccnc3C)n(C)n2)cc1 as the compound, how does the INHIBITION read?
Answer: 18.3%

Question: How did the INHIBITION turn out when CNc1ncccc1CN1CCN2CCN(C)CC2C1 (centres undefined) was run?
Answer: 53.8%

Question: With c1ncn(CC2CCCN(Cc3nc(-c4ccoc4)no3)C2)n1 (centres undefined) as the compound, how does the INHIBITION read?
Answer: -34%

Question: Which INHIBITION does the source give for CCN1CCN(Cc2nc(C)no2)CC1 here?
Answer: 0.818%

Question: How did the INHIBITION turn out when CN(C)CCN1C2(CCN(Cc3nccs3)C2)c2ccccc2S1(=O)=O (centres undefined) was run?
Answer: 80%

Question: For CCN(C)c1ccc(CNS(=O)(=O)C2CCOCC2)cc1F, which INHIBITION is on record?
Answer: 50.1%

Question: For O=C(CCc1nc2cccnc2[nH]1)NCc1ccncc1, which INHIBITION is on record?
Answer: -0.532%

Question: CC(C)c1nn(C)c(N(C)C)c1CNC(C)c1ccc2c(c1)OCO2 (centres undefined) was tested. Which INHIBITION did it give?
Answer: 22.3%

Question: CC(=O)NCC(=O)N1CCN(Cc2ccncc2)c2ncccc2C1 was tested. Which INHIBITION did it give?
Answer: 76.5%

Question: CCc1ccc(C2CC(=O)Nc3n[nH]cc32)o1 (centres undefined) was tested. Which INHIBITION did it give?
Answer: 26.9%

Question: Cc1ccc(OCc2occc2C(=O)N2CCOC(C(=O)O)C2)cc1 (centres undefined) was tested. Which INHIBITION did it give?
Answer: -0.71%

Question: Which INHIBITION does the source give for Cc1ccc(C(=O)N2CCC3(CC2)CN(c2ccccn2)CCO3)cc1 here?
Answer: 49.7%

Question: For Cn1ccnc1CNCC1CCCN1c1cccnn1 (centres undefined), which INHIBITION is on record?
Answer: -31.5%

Question: Which INHIBITION does the source give for Cc1ccc(CN2CC3(CCN(C(=O)c4cccnc4)C3)C2)o1 here?
Answer: 71.1%

Question: With Cc1csc([C@@H]2C[C@@H]3CCN(Cc4cc(C)on4)C[C@H]3O2)n1 as the compound, how does the INHIBITION read?
Answer: 26.7%

Question: How did the INHIBITION turn out when Cc1nnc(C(C)Nc2cccc(COCCOC(C)C)c2)o1 (centres undefined) was run?
Answer: 21.5%

Question: For Cc1noc(C[C@@H]2COC[C@H]3CN(S(C)(=O)=O)C[C@@H]23)n1, which INHIBITION is on record?
Answer: 26.5%

Question: How did the INHIBITION turn out when C=C(C)Cn1cc(C(N)=O)nc1C1CC1 was run?
Answer: -6.67%

Question: How did the INHIBITION turn out when CC(C)c1csc(C(=O)N2CCCC(Cn3cc(CO)nn3)C2)n1 (centres undefined) was run?
Answer: 40.3%

Question: CCCc1ccc(S(=O)(=O)Nc2ccc(=O)n(C)c2)cc1 was tested. Which INHIBITION did it give?
Answer: 81.1%

Question: How did the INHIBITION turn out when Cc1c(C2CCCN(C(=O)c3ccn(C)n3)C2)n2c(nc1=O)CCC2 (centres undefined) was run?
Answer: -9.32%

Question: How did the INHIBITION turn out when Cc1csc(C2(NC(=O)NCCN3CCOCC3)CCC2)n1 was run?
Answer: 47.4%

Question: For CCc1nnsc1C(=O)NCc1nnc2n1CCCCC2, which INHIBITION is on record?
Answer: 41.4%

Question: With Cc1nnc(NCc2cccc(OCc3ccccn3)c2)c(C#N)c1C as the compound, how does the INHIBITION read?
Answer: 40.1%

Question: For Cc1cc(C[C@@H]2CCC[C@H]2NCc2ccccc2C)on1, which INHIBITION is on record?
Answer: 44.1%

Question: How did the INHIBITION turn out when O=S(=O)(N1CCCC1)N1CCCCC1CCc1ccccc1 (centres undefined) was run?
Answer: 31.8%

Question: How did the INHIBITION turn out when Cc1nc[nH]c1CN1C[C@H]2CC[C@@H](C1)N(C(=O)CCn1cncn1)C2 was run?
Answer: 40.2%

Question: With CCOCC(=O)N1CCC(C)(c2nccs2)CC1 as the compound, how does the INHIBITION read?
Answer: 38.05%

Question: With Cc1nn(C)c2nc(NC(C)c3nnn[nH]3)sc12 (centres undefined) as the compound, how does the INHIBITION read?
Answer: 1.24%

Question: With Cc1cnccc1CN(C)C1CCN(c2ncnc3[nH]cnc23)CC1 as the compound, how does the INHIBITION read?
Answer: 48.9%

Question: CCCc1nc(C(=O)NCc2cccnc2-n2cncn2)cs1 was tested. Which INHIBITION did it give?
Answer: -22.1%

Question: Cc1cnn(CCNCC(O)COc2ccc(C#N)cc2)c1 (centres undefined) was tested. Which INHIBITION did it give?
Answer: 26.3%

Question: With Cn1cc(C(=O)N2CCCC(c3ncc[nH]3)C2)cn1 (centres undefined) as the compound, how does the INHIBITION read?
Answer: -24.9%

Question: For CCN(CC)CCC(=O)N1CCc2c(nc(N(C)C)nc2N(C)C)C1, which INHIBITION is on record?
Answer: 30.1%

Question: How did the INHIBITION turn out when CN(C)c1nc2c(c(N3CCC4(CCCNC4=O)C3)n1)CCCC2 (centres undefined) was run?
Answer: 42.2%

Question: With COc1cccc2c1OCCCN(c1nc(N)nc3c1CCNC3)C2 as the compound, how does the INHIBITION read?
Answer: 27.6%

Question: How did the INHIBITION turn out when CC(=O)N1CCN(CCNc2snc(Cl)c2C#N)CC1 was run?
Answer: -4.93%

Question: Cc1ccc(CN2CCCn3c(nc(CN4CCCC4)cc3=O)C2)s1 was tested. Which INHIBITION did it give?
Answer: 43.2%

Question: CCS(=O)(=O)N1CCCC2(CCCN2C(=O)c2cscn2)C1 (centres undefined) was tested. Which INHIBITION did it give?
Answer: 4.02%

Question: For CCc1n[nH]c(C2CN(C(=O)c3cc4c(s3)CCC4)CCO2)n1 (centres undefined), which INHIBITION is on record?
Answer: -7.31%

Question: CC(=O)N1CCCN(C(=O)NCCCn2cncn2)CC1 was tested. Which INHIBITION did it give?
Answer: -10.895%

Question: CN(C)CCn1c2c(ccc1=O)CC(NC(=O)NC1CCCC1)CC2 (centres undefined) was tested. Which INHIBITION did it give?
Answer: 39.5%

Question: O=C(C1NCCc2[nH]cnc21)N1CCC2(CC1)CNc1ccccc12 (centres undefined) was tested. Which INHIBITION did it give?
Answer: -15.8%

Question: CCOc1ncccc1Cn1cc2[nH]cccc-2c1=O was tested. Which INHIBITION did it give?
Answer: 18%

Question: Which INHIBITION does the source give for O=S(=O)(c1cnccc1N1CCN(CCO)CC1)N1CCCCC1 here?
Answer: 8.38%

Question: Which INHIBITION does the source give for Cc1nc(N2CCCC2)nc2c1CCN(C(=O)c1ccoc1C)CC2 here?
Answer: 3.17%

Question: For O=C1CN(Cc2cnc3c(-c4ccccc4)cnn3c2)CCCN1, which INHIBITION is on record?
Answer: 75.1%

Question: With CCc1ncc(C(=O)N2C[C@@H](C)O[C@@H](C)C2)cn1 as the compound, how does the INHIBITION read?
Answer: 24.8%

Question: For O=C(O)c1ccnc2c(Br)cccc12, which INHIBITION is on record?
Answer: 9.32%

Question: O=C1CC(NCc2ccc(OC(F)F)cc2)CN1Cc1cccc(F)c1 (centres undefined) was tested. Which INHIBITION did it give?
Answer: 0.38%

Question: Which INHIBITION does the source give for CC(=O)N1N=C(c2cccs2)OC1C(=O)NCc1ccc(C)o1 (centres undefined) here?
Answer: 53%

Question: O=C1CN([C@@H]2CC[C@@H](NS(=O)(=O)c3ccccc3)[C@H]2O)CCN1 was tested. Which INHIBITION did it give?
Answer: 4.5%

Question: Which INHIBITION does the source give for Cc1nn(C)c(C)c1CC(=O)N1CCCC(n2ccnc2)C1 (centres undefined) here?
Answer: 44.3%

Question: C=C(C)COc1cccc(C(=O)N2CCC3(CCOCC3)CC2)c1 was tested. Which INHIBITION did it give?
Answer: 52.6%

Question: With c1ncn(Cc2cnc3n2CCN(Cc2ccsc2)CC3)n1 as the compound, how does the INHIBITION read?
Answer: 37%

Question: For Cc1cc2ccccc2n1CC(=O)NC(C)C(=O)N1CCOCC1 (centres undefined), which INHIBITION is on record?
Answer: -7.83%

Question: How did the INHIBITION turn out when Cc1noc(C)c1CN1C(=O)[C@@H]2CC[C@H]1CN(Cc1cccc(O)c1)C2 was run?
Answer: -77.6%

Question: Which INHIBITION does the source give for OC1(CNc2ccc(Br)cn2)CCC1 here?
Answer: -28.6%

Question: Which INHIBITION does the source give for CCN(CC)c1ccc(C2c3c(n[nH]c3C)N=C3COC(=O)C32)cc1 (centres undefined) here?
Answer: 68.1%

Question: How did the INHIBITION turn out when C/C=C(\C)CN1C[C@@H](NC(=O)c2ccc(F)c(F)c2)C[C@H]1C(=O)NCC was run?
Answer: 52%
